# CRFR2-BP antag: CRF-BP/CRF-R2 complex antagonism. HEK293 CRF-R2/CRF-BP, CRF-induced calcium fluorescence. inhibition, % at 11.8 µM. hit rate 0.59% among 350,000;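 active means inhibition of the ligand-induced calcium signal above about 50% at the single tested concentration, limit read from the data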
# CRFBP-R2 agonist: agonists of human CRF-binding protein/CRF-R2 receptor complex | HEK293 CRF-R2/CRF-BP, calcium dye fluorescence (FLIPR); percent of saturating CRF peptide response | activation, % at 13.2 µM | hit rate 0.46% among 350,000 | AID 588473;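 active means activation of at least 50%, plus an integration ratio under a set limit after plate pattern correction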;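 further: plate controls were neutral control wells without compound for no effect and CRF at EC100 for full effect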
# MEKK3 PB1 HTS: modulators (inhibitors or enhancers) of MEK5 binding to human MEKK3 PB1 domain. bead-based flow cytometry, Alexa488-MEK5 binding to MEKK3; actives lie on both sides; 0 = blocked by unlabeled MEK5, 100 = vehicle. Q99759. AID 1529. hit rate 1.4% among 290,000. binding response (% of control), % at 10 µM;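 active means binding response more than 3 SD above or below the average of its plate-row segment, actives on both sides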;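 further: Alexa488 bead fluorescence after subtracting the streptavidin-only scavenger bead signal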
# MEKK2 mut-MEK5: signal of MEK5 binding to mutant human MEKK2 PB1 domain; bead flow cytometry, Alexa488-MEK5 binding to MEKK2 mutant; percent response, % at 10 µM; hit rate 0.35% among 290,000; AID 1530; in the data active means percent response above about 24%, passing the limit was not always enough
# MEKK2 WT-MEK5: raises or lowers MEK5 binding to wildtype human MEKK2 PB1 domain; bead flow cytometry, Alexa488-MEK5 binding to MEKK2 WT; actives lie on both sides; Q9Y2U5; binding response (% of control), % at 10 µM; hit rate 1.1% among 290,000; in the data active means binding response below about 67% or above about 130%
# ABCB6 inh 2: human ABCB6 transporter inhibition; hit rate 0.19% among 360,000; fluorescence ratio to DMSO, % at 10 µM; Q9NP58; K562-ABCB6 porphyrin accumulation, flow cytometry, 1 h; active compounds read low;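 active means fluorescence ratio to DMSO below 75%, the collection mean minus 3 SD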;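 further: signal is porphyrin accumulated inside mitochondria; 100% equals median channel fluorescence of DMSO control wells; lower ratio means ABCB6 inhibition with less porphyrin fluorescence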
# Target sequence (Q9NP58 whole entry, looked up): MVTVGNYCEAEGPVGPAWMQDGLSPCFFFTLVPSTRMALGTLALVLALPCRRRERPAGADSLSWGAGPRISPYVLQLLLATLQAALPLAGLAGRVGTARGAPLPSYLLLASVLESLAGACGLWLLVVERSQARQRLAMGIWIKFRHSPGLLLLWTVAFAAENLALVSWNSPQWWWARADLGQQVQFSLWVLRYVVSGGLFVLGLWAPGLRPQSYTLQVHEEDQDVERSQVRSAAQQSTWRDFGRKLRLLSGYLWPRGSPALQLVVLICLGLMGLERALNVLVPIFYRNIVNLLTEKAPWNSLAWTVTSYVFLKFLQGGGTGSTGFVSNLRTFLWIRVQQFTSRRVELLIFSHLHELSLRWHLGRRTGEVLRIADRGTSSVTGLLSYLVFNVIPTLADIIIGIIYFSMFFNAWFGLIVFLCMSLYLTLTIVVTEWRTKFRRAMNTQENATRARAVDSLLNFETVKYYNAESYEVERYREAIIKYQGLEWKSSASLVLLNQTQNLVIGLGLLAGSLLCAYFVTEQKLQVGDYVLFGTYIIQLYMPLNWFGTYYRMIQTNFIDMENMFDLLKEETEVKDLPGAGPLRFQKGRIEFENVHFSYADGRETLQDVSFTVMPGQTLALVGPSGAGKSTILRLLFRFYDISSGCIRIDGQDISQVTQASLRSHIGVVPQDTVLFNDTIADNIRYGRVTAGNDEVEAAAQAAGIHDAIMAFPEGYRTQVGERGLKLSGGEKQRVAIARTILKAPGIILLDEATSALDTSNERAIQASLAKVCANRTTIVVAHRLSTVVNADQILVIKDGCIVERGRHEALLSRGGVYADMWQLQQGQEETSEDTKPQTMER
# MEKK2wt confirm: raises or lowers MEK5 binding to wildtype human MEKK2, retest | hit rate 2.4% among 5,900 | bead flow cytometry, Alexa488-MEK5 binding to MEKK2 WT; actives lie on both sides | AID 1892 | binding response (% of control), % at 10 µM | shares compounds with MEKK3 PB1 HTS; in the data active means binding response below about 16% or above about 210%; inactive means in between
# MEKK2mut-MEK5: signal of MEK5 binding to mutant human MEKK2, retest | shares compounds with MEKK3 PB1 HTS | bead flow cytometry, Alexa488-MEK5 binding to MEKK2 mutant | percent response, % at 10 µM | hit rate 2% among 5,900 | AID 1893; in the data active means percent response mostly above about 71%, no sharp cut-off; inactive means mostly below about 38%;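 further: higher means compound restores mutant binding toward wildtype level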
# MEKK3 confirm: MEKK3-MEK5 PB1 inhibition, single concentration confirmation. shares compounds with MEKK3 PB1 HTS. bead flow cytometry, Alexa488-MEK5 binding to MEKK3; active compounds read low. binding response (% of control), % at 10 µM. hit rate 1.8% among 5,900. AID 1894;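 active means binding response below 72% of control, or above a set upper limit, though filed actives all read lower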;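 further: 100% = DMSO only wells and 0% = binding blocked by excess unlabeled MEK5; lower values mean stronger disruption of MEK5 binding to MEKK3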
# Active calls of the source: *; nt = not tested or not shown; [ ] = dose if it differs, or a comment. Only some compounds are listed: those with a hit (about 2.9% of all), similar ones and a draw of the others.
SMILES,CRFR2-BP antag,CRFBP-R2 agonist,MEKK3 PB1 HTS,MEKK2 mut-MEK5,MEKK2 WT-MEK5,ABCB6 inh 2,MEKK2wt confirm,MEKK2mut-MEK5,MEKK3 confirm
CCc1ccc(N(CC(=O)N2CCOCC2)S(C)(=O)=O)cc1,20,5,96,2,101,98,nt,nt,nt
CN(CCCN1c2ccccc2CCc2ccccc21)CC(=O)c1ccc(Cl)cc1,nt,nt,107,18,165*,nt,130,16,96
COC(=O)c1sc(NC(=O)COc2cccnc2[N+](=O)[O-])c(C(=O)OC)c1C,6,-1,nt,nt,nt,96,nt,nt,nt
Cc1ccc(Nc2c(N)c(=O)oc3ccccc23)cc1,9,1,0.0*[inhibitor],4,0.0*[inhibitor],94,101,2,98
COc1ccc(CNCCc2ccc(Cl)cc2)cc1OCc1ccccc1,-38,6,2.0*[inhibitor],-83,2.0*[inhibitor],96,145,23,108
COc1ccc(-c2oc3ccccc3c2C(=O)OCc2ccccc2OC)cc1,-28,19,97,-7,94,92,nt,nt,nt
O=C(NCCc1cn[nH]c1)c1ccc2oc(CCc3ccccc3)nc2c1,2,0,nt,nt,nt,101,nt,nt,nt
COc1cc2nc(N3CCN(c4cc(C)ccc4C)CC3)nc(N)c2cc1OC,-12,-2,106,42*,186*,102,226*,75*,113
CC1(c2ccc(OC(F)F)cc2)NC(=O)N(CC(=O)Nc2ccc(S(N)(=O)=O)cc2)C1=O (stereo not given),-3,-1,46*[inhibitor],-17,49,103,95,-5,97
CN(C)c1ncc(S(=O)(=O)c2ccccc2)c(-c2ccc(Cl)cc2Cl)n1,31,0,nt,nt,nt,103,nt,nt,nt
N#Cc1ccsc1NC(=O)CN1CCN(c2ccccc2O)CC1,7,-1,64*[inhibitor],2,100,90,97,-2,101
CCOC(=O)c1cnn(CCOC(=O)C(C)(C)C)c1NC(=O)C(C)(C)C,0,0,2.0*[inhibitor],-25,0.0*[inhibitor],101,98,-6,101
O=C1CSC(c2cccc([N+](=O)[O-])c2)N1Cc1ccccc1 (stereo not given),0,0,101,2,102,99,nt,nt,nt
COC(=O)c1cc(C(=O)OC)cc(N2C(=O)CC(NNC(=O)c3ccc(C)cc3)C2=O)c1 (stereo not given),14,4,61*[inhibitor],-1,89,110,102,4,102
O=C(/C=C/c1ccccc1[N+](=O)[O-])OCC(=O)N1CCN(c2ccccc2)CC1,-26,0,nt,nt,nt,94,nt,nt,nt
O=C(NCc1ccccc1F)C1CCCN1C(=O)Nc1ccccc1 (stereo not given),-3,1,110,15,110,101,nt,nt,nt
OCCNCc1cc(Br)ccc1OCc1ccccc1,-7,-1,105,9,59,102,nt,nt,nt
CN1C(=O)S/C(=C\c2ccccc2OCc2ccc(C(=O)O)cc2)C1=O,-25,2,102,-8,86,97,nt,nt,nt
COc1ccc(C(=NNc2ccccc2C(=O)O)c2ccc(OC)cc2)cc1,21,0,150*,0,99,98,94,4,101
CCCCNC(=S)Nc1ccc(C(F)(F)F)cc1,31,19,75*[inhibitor],-3,90,92,101,1,100
O=C(CCN1C(=O)[C@@H]2Cc3ccccc3CN2C1=O)Nc1cccc(F)c1,-15,-1,101,1,98,101,nt,nt,nt
O=C(NC1CCCCC1)C(c1cccnc1)N(C(=O)c1csnn1)C1CCCC1 (stereo not given),7,0,116,3,109,99,nt,nt,nt
O=C(COc1cc2oc(=O)cc(-c3ccccc3)c2cc1Cl)NC(Cc1c[nH]c2ccc(O)cc12)C(=O)O (stereo not given),7,-1,106,5,104,97,nt,nt,nt
CC(=O)Oc1ccc(C(=O)Cc2ccc3ccccc3n2)c(O)c1C,-17,22,135*,7,105,109,110,3,108
CCOC(=O)/C=C/c1nc(C(=O)OCC)c(C)c(=O)[nH]1,6,0,75*[inhibitor],-4,98,98,97,-2,94
SMILES,CRFR2-BP antag,CRFBP-R2 agonist,MEKK3 PB1 HTS,MEKK2 mut-MEK5,MEKK2 WT-MEK5,ABCB6 inh 2,MEKK2wt confirm,MEKK2mut-MEK5,MEKK3 confirm
COc1ccc(S(=O)(=O)N2CCCN(CC(=O)Nc3ccc4c(c3)OCO4)CC2)cc1,30,2,nt,nt,nt,96,nt,nt,nt
CCN1C(=O)c2cccc3c(S(=O)(=O)Nc4ccccn4)ccc1c23,-24,0,112,4,104,77,nt,nt,nt
COc1cccc(N/C(SCc2ccccc2C)=C(/C#N)C(=O)NCc2cccs2)c1,-4,1,130*,-1,97,101,83,-21,84
CN1CCN(c2cc(N3CCN(C(=O)c4ccco4)CC3)c3c4c(onc24)-c2ccccc2C3=O)CC1,17,1,84,5,89,103,nt,nt,nt
NC(=O)N/N=C/c1coc2ccc(O)cc2c1=O,-5,-1,45*[inhibitor],-31,55,100,101,-2,100
Cc1cc(NC(=O)c2ccccc2NS(=O)(=O)c2c(C)c(C)cc(C)c2C)no1,-18,3,nt,nt,nt,98,nt,nt,nt
COc1cc2nc(SCc3ccc(F)cc3)n(Cc3cccs3)c(=N)c2cc1OC,-7,0,103,2,116,102,nt,nt,nt
Cc1cc(C)n(-c2nc(NCCN(C)C)c3c4c(sc3n2)CCCC4)n1,-12,16,88,28,147*,101,137,31,105
CCOc1ccc(NC(=O)CN(C)C(=O)c2c(C)nn(Cc3ccccc3Cl)c2C)cc1OCC,3,0,nt,nt,nt,100,nt,nt,nt
O=S(=O)(c1ccc(SCc2cccc(Cl)c2)nc1)N1CCCC1,6,4,nt,nt,nt,97,nt,nt,nt
CCN1c2ccccc2NC2C1C(C(C)=O)C(=O)N2c1ccc(Cl)cc1 (stereo not given),-26,5,93,73*,59*,641,101,-2,102
OCCNc1nc(Nc2ccc(Br)cc2)nc2ccccc12,-17,0,108,28,146*,nt,132,36,104
CCn1c2ccccc2c2nnc(SCC(=O)Nc3c(C)n(C)n(-c4ccccc4)c3=O)nc21,23,-2,2.0*[inhibitor],-17,2.0*[inhibitor],97,101,-2,97
O=C(C[n+]1cccc2ccccc21)c1ccc(NC(=O)c2ccccc2)cc1,13,-4,37*[inhibitor],nt,nt,385,108,-5,98

# From PubChem
